Reference: article PMC7862700, “An all-to-all approach to the identification of sequence-specific readers for epigenetic DNA modifications on cytosine”

Assays:
Test in all cases: DAPPL (digital affinity profiling via proximity ligation, sequencing); 10 mM Tris-HCl pH 7.5, 50 mM NaCl, 1 mM DTT, 4% glycerol, room temperature, 30 min; GST-TFs on glutathione beads, 16-mer random dsDNA library, 0.1% formaldehyde crosslink after washing; high values mean tight binding
Conditions in all cases: protein: recombinant; tags: N-terminal GST; dsDNA, one strand shown
ERF = target: T1, ERF (Homo sapiens, UniProt P50548 1-548)
T1 sequence: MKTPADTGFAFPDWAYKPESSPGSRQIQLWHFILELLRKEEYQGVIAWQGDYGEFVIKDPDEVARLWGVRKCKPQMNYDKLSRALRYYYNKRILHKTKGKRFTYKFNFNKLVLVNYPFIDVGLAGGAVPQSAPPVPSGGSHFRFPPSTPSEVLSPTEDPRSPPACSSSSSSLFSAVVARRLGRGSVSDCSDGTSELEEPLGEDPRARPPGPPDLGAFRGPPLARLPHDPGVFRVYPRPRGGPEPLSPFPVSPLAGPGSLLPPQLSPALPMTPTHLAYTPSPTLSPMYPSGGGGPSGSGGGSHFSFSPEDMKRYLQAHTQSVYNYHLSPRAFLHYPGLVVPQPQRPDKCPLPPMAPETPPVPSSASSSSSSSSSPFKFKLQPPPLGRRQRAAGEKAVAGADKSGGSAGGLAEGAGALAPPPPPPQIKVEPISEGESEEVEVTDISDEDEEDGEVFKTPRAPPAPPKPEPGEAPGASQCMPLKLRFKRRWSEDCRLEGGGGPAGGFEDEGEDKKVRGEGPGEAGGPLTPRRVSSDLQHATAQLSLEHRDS
Method in brief: (§1)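 GST fusions of human transcription factors were expressed in yeast and captured with glutathione beads. Once given DNA barcodes and pooled alongside a tag-only sample, they were incubated for 30 min at room temperature with 200 nmole of a random double-stranded 16-mer DNA library in Tris/NaCl/DTT/glycerol buffer, then washed, crosslinked (0.1% formaldehyde), proximity-ligated, PCR-amplified and sequenced on an Illumina NextSeq500. The binding signal of each hexamer is its read frequency for a factor divided by its frequency for the tag-only sample.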

ETV3L = target: T2, ETV3L (Homo sapiens, UniProt Q6ZN32 1-361)
T2 sequence: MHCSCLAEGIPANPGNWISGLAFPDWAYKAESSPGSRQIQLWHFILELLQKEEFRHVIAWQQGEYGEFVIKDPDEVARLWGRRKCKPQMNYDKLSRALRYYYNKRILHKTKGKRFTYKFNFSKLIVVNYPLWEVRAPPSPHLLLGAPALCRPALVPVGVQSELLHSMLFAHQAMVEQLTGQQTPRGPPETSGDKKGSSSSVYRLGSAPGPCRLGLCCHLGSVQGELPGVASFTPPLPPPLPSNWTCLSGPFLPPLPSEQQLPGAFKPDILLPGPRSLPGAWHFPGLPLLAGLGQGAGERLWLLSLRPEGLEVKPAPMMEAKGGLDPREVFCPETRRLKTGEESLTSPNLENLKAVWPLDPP
Method in brief: as §1

ETS2 = target: T3, ETS2 (Homo sapiens, UniProt P15036 1-469)
T3 sequence: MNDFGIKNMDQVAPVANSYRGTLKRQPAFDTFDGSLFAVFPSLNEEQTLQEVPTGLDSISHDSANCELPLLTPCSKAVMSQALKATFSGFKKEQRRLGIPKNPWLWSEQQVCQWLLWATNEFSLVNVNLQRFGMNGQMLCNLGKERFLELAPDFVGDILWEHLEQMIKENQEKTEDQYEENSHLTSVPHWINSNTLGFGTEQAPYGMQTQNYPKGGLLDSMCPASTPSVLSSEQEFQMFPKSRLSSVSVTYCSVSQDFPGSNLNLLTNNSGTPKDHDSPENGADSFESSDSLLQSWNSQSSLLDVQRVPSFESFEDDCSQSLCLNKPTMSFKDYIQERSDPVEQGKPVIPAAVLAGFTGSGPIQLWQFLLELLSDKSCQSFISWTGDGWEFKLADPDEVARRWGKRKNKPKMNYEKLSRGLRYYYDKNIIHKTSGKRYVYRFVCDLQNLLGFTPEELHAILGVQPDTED
Method in brief: as §1

SPDEF = target: T4, SPDEF (Homo sapiens, UniProt O95238 1-335)
T4 sequence: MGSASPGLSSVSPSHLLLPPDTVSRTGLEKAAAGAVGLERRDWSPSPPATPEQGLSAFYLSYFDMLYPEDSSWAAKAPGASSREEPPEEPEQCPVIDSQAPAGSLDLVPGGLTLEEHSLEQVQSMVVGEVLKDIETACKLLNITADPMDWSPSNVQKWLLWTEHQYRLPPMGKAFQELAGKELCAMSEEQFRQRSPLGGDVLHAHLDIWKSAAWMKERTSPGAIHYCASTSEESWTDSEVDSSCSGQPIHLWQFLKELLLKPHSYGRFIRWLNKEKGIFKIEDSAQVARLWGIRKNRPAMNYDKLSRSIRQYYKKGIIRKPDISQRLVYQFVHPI
Method in brief: as §1

ETV7 = target: T5, ETV7 (Homo sapiens, UniProt Q9Y603 1-341)
T5 sequence: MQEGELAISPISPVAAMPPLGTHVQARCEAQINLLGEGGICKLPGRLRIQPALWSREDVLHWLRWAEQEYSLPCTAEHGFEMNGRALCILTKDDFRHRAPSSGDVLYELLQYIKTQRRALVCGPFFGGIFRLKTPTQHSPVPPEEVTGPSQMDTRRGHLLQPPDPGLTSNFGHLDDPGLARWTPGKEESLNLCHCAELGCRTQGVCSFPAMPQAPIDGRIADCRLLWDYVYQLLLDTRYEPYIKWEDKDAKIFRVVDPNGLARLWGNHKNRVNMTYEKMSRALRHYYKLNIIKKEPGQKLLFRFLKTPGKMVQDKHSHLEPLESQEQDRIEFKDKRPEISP
Method in brief: as §1

ELF5 = target: T6, ELF5 (Homo sapiens, UniProt Q9UKW6-2 1-255)
T6 sequence: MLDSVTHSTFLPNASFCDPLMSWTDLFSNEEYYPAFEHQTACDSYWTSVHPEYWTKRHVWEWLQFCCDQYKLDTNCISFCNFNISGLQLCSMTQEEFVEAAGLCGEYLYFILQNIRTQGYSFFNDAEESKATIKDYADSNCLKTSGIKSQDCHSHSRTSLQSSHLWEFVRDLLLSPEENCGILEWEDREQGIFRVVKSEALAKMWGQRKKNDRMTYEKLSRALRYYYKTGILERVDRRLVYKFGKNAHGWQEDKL
Method in brief: as §1

ETV3 = target: T7, ETV3 (Homo sapiens, UniProt P41162-2 1-143)
T7 sequence: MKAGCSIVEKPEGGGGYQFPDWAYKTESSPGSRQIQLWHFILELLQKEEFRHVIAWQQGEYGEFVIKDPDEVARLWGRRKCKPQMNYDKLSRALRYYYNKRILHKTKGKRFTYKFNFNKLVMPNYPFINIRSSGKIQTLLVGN
Method in brief: as §1

ETV6 = ETV6 (Homo sapiens, UniProt P41212 1-452)
Chain of ETV6 (P41212 whole entry): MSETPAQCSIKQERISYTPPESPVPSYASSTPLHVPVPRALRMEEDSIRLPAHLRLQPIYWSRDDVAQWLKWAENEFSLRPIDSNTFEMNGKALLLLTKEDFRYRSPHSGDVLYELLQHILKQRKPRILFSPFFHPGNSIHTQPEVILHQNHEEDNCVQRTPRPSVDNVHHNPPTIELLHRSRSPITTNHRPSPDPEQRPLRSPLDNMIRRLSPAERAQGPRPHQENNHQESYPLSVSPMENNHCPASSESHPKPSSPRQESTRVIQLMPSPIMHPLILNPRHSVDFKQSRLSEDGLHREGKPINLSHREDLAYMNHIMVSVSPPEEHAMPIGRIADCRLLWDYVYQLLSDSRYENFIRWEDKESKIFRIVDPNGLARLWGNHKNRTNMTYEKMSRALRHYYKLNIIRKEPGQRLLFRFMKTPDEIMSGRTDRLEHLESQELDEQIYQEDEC
Method in brief: as §1

| Sequence | binding signal (ERF) | binding signal (ETV3L) | binding signal (ETS2) | binding signal (SPDEF) | binding signal (ETV7) | binding signal (ELF5) | binding signal (ETV3) | binding signal (ETV6) |
| --- | --- | --- | --- | --- | --- | --- | --- | --- |
| TATGGG | 1.19 fold enrichment (6-mer frequency, TF over GST control) | 1.13 fold enrichment (6-mer frequency, TF over GST control) | 1.15 fold enrichment (6-mer frequency, TF over GST control) | 1.14 fold enrichment (6-mer frequency, TF over GST control) | 1.24 fold enrichment (6-mer frequency, TF over GST control) | 1.16 fold enrichment (6-mer frequency, TF over GST control) | 1.17 fold enrichment (6-mer frequency, TF over GST control) | 1.34 fold enrichment (6-mer frequency, TF over GST control) |
| CCGCTC | 1.66 fold enrichment (6-mer frequency, TF over GST control) | 1.74 fold enrichment (6-mer frequency, TF over GST control) | 1.54 fold enrichment (6-mer frequency, TF over GST control) | 1.44 fold enrichment (6-mer frequency, TF over GST control) | 1.42 fold enrichment (6-mer frequency, TF over GST control) | 1.53 fold enrichment (6-mer frequency, TF over GST control) | 1.46 fold enrichment (6-mer frequency, TF over GST control) | 1.32 fold enrichment (6-mer frequency, TF over GST control) |
| CTCTTG | 1.53 fold enrichment (6-mer frequency, TF over GST control) | 1.42 fold enrichment (6-mer frequency, TF over GST control) | 1.23 fold enrichment (6-mer frequency, TF over GST control) | 1.26 fold enrichment (6-mer frequency, TF over GST control) | 1.27 fold enrichment (6-mer frequency, TF over GST control) | 1.43 fold enrichment (6-mer frequency, TF over GST control) | 1.35 fold enrichment (6-mer frequency, TF over GST control) | 1.2 fold enrichment (6-mer frequency, TF over GST control) |
| CAATAC | 1.38 fold enrichment (6-mer frequency, TF over GST control) | 1.3 fold enrichment (6-mer frequency, TF over GST control) | 1.22 fold enrichment (6-mer frequency, TF over GST control) | 1.23 fold enrichment (6-mer frequency, TF over GST control) | 1.35 fold enrichment (6-mer frequency, TF over GST control) | 1.18 fold enrichment (6-mer frequency, TF over GST control) | 1.29 fold enrichment (6-mer frequency, TF over GST control) | 1.22 fold enrichment (6-mer frequency, TF over GST control) |
| ATCGCC | 1.27 fold enrichment (6-mer frequency, TF over GST control) | 1.32 fold enrichment (6-mer frequency, TF over GST control) | 1.3 fold enrichment (6-mer frequency, TF over GST control) | 1.12 fold enrichment (6-mer frequency, TF over GST control) | 1.03 fold enrichment (6-mer frequency, TF over GST control) | 1.25 fold enrichment (6-mer frequency, TF over GST control) | 1.14 fold enrichment (6-mer frequency, TF over GST control) | 1.28 fold enrichment (6-mer frequency, TF over GST control) |
| CTGATA | 1.16 fold enrichment (6-mer frequency, TF over GST control) | 1.21 fold enrichment (6-mer frequency, TF over GST control) | 1.17 fold enrichment (6-mer frequency, TF over GST control) | 1.15 fold enrichment (6-mer frequency, TF over GST control) | 1.08 fold enrichment (6-mer frequency, TF over GST control) | 1.2 fold enrichment (6-mer frequency, TF over GST control) | 1.26 fold enrichment (6-mer frequency, TF over GST control) | 1.06 fold enrichment (6-mer frequency, TF over GST control) |
| ACTAAT | 1.27 fold enrichment (6-mer frequency, TF over GST control) | 1.24 fold enrichment (6-mer frequency, TF over GST control) | 1.28 fold enrichment (6-mer frequency, TF over GST control) | 1.21 fold enrichment (6-mer frequency, TF over GST control) | 1.45 fold enrichment (6-mer frequency, TF over GST control) | 1.27 fold enrichment (6-mer frequency, TF over GST control) | 1.12 fold enrichment (6-mer frequency, TF over GST control) | 1.31 fold enrichment (6-mer frequency, TF over GST control) |
